Calls of active or inactive are those of the source.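 How the source made its calls: active means a dissociation constant for apoferritin binding could be measured by titration calorimetry; inconclusive means binding seen but dissociation constant not obtainable; inactive means no binding seen.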
Target: Ferritin light chain (Equus caballus) (UniProt P02791)
Assay: Isothermal Titration Calorimetry Based Assay for Measurement of Binding Affinity to Apoferritin
Conditions: horse apoferritin
Excerpt: Anesthetic development has remained a largely empirical process. There are growing concerns about the cognitive effects of known general anesthetics and acceleration of the onset of neurodegenerative disease. The compounds' toxicity and multiple specific binding targets in the mammalian brain [4] has made them less attractive as drug leads. This isothermal titration calorimetry (ITC) assay is used to provide Kd binding affinity measurements for apoferritin, which is used here as a surrogate system to identify compounds with potential anesthetic properties. References: [1] S.L. Bianchi, T. Tran, C. Liu, S. Lin, Y. Li, J.M. Keller, R.G. Eckenhoff, and M.F. Eckenhoff, Brain and behavior changes in 12-month-old Tg2576 and nontransgenic mice exposed to anesthetics. Neurobiol Aging 29 (2008) 1002-10. Z. Xie, Y. Dong, U. Maeda, R.D. Moir, W. Xia, D.J. Culley, G. Crosby, and R.E. Tanzi, The inhalation anesthetic isoflurane induces a vicious cycle of apoptosis and amyloid beta-protein accumulation. J Neurosci 27 (2007) 1247-54. […]
In order to further triage primary hits identified from qHTS screen (AID 485281), ITC was utilized to evaluate direct binding signatures between filtered compounds and apoferritin and provide a complete thermodynamic characterization of selected compounds. […] Concentrations were then determined using absorption spectroscopy based on standards prepared in organic solvents. […]

Ferritin light chain (Equus caballus), sequence (P02791 2-175 limits assumed): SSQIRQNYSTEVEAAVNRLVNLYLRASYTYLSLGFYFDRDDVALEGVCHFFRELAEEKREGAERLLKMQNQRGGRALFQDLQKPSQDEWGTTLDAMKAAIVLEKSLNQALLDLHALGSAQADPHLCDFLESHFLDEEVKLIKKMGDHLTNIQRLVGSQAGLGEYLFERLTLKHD

Compound | Kd
Cc1ccc(-c2ccc(=O)n(CC(=O)NCCc3ccccc3)n2)cc1 | 8.2 µM (active)
COc1ccc(-c2ccc(=O)n(CC(=O)NCc3ccco3)n2)cc1 | 4.2 µM (active)

Source: PubChem BioAssay AID624122 (National Center for Advancing Translational Sciences (NCATS), 2012)
